Screen size: about 360,000 compounds; about 2,400 (0.67%) were called active. This is one part of a sample in which actives are shown more often than they occur.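 The calls were made as follows: active = compounds whose normalised, plate-corrected inhibition of enzyme fluorescence in the single-dose primary screen is 50% or more; inactive = the rest.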
molecular target: Fatty acid synthase (Homo sapiens) (UniProt P49327); assay: FAS thioesterase domain inhibitors, primary screen, biochemical, fluorescence intensity, uHTS (AID 602261); settings: recombinant FAS-TE, OMFH fluorogenic substrate, fluorescence endpoint; at 15 µM; active compounds read high;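 also: 0% = DMSO with enzyme and 100% = substrate without enzyme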
Sequence (P49327 whole entry, looked up, the tested form may be a part): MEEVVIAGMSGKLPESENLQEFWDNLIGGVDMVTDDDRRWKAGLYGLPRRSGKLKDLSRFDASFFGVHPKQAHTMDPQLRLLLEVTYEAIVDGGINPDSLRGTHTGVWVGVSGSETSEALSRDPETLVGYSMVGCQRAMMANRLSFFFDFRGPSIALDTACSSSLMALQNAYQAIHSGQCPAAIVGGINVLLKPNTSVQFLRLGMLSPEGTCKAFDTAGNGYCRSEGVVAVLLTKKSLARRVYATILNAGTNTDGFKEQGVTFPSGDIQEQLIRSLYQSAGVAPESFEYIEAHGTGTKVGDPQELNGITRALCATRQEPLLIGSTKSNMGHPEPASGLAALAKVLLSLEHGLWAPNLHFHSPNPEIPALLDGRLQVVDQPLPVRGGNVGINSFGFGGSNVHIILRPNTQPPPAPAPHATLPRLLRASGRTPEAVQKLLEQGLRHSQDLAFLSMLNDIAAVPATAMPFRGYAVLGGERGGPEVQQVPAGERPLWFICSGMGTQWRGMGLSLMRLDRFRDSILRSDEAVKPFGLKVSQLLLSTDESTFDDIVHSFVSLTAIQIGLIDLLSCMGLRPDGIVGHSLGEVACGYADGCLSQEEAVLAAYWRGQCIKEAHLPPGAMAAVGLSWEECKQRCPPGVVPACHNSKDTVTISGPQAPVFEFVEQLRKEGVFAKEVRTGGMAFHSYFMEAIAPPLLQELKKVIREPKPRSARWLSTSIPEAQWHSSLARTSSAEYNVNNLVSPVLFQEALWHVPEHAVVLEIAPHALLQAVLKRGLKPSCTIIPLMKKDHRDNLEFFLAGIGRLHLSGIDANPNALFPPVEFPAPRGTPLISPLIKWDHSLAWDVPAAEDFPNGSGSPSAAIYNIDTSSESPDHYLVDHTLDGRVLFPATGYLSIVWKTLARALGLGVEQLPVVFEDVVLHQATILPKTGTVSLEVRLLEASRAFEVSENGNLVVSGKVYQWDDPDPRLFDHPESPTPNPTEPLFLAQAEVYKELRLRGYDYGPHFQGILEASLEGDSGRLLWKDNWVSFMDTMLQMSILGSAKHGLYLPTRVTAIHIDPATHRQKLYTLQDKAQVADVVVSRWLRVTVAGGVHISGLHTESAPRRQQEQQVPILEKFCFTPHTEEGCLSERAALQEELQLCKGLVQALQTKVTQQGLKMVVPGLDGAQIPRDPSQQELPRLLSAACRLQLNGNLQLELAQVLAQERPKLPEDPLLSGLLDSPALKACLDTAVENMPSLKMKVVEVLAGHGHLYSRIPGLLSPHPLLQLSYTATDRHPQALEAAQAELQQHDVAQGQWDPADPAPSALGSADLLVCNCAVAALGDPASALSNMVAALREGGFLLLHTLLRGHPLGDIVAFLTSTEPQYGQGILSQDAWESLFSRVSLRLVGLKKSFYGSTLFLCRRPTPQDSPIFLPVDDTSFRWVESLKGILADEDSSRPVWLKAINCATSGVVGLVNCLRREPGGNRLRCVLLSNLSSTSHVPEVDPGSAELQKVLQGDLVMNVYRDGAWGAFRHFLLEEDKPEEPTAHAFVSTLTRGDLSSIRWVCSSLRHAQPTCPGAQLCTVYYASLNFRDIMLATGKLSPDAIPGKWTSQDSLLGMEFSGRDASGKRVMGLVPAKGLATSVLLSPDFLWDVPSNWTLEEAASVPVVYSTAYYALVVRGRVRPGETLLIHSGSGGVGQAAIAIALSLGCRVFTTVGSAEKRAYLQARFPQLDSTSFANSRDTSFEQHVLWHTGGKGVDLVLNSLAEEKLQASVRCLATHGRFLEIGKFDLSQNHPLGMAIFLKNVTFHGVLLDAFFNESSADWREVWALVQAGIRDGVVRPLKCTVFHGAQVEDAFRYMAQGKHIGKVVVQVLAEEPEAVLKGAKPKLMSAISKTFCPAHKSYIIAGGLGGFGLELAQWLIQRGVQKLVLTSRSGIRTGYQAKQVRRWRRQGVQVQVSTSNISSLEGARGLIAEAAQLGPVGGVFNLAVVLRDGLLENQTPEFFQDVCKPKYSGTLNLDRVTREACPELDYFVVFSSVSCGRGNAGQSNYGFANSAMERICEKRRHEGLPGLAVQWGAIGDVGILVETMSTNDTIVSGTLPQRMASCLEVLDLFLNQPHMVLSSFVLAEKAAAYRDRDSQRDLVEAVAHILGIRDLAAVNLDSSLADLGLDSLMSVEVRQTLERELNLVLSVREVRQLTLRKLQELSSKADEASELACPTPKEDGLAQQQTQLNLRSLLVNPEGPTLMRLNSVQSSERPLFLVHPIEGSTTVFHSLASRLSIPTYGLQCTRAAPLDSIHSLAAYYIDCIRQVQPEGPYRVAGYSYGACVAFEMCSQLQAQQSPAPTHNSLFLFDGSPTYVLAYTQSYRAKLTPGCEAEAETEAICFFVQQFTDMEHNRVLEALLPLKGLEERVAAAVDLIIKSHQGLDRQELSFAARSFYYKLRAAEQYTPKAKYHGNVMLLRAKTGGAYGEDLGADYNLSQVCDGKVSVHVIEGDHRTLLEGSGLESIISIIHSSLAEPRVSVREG

Row | SMILES | inhibition
1 | O=S1(=O)CC(N2CCC(Cc3ccccc3)CC2)CN1Cc1ccccc1 (stereo not drawn) | 6.6% (inactive)
2 | Cc1ccc(S(=O)(=O)c2nnn3c2nc(N2CCN(c4ccccn4)CC2)c2ccccc23)cc1 | 65.9% (active)
3 | O=C(NCC(O)c1ccc([N+](=O)[O-])cc1)C1CCCCC1 (stereo not drawn) | -3.9% (inactive)
4 | Cc1cccc(-n2c(SCC(=O)Nc3cccc(S(=O)(=O)NC4=NCCCCC4)c3)nc3ccccc3c2=O)c1C | 71.3% (active)
5 | CC(C)CC(=O)c1c[nH]c(C(=O)NCc2ccccc2)c1 | -3.6% (inactive)
6 | CCNC(=O)NNC(=O)C1CC(c2cccs2)=NO1 (stereo not drawn) | -1.4% (inactive)
7 | COc1ccc(NC(=O)CNc2cc(S(=O)(=O)N3CCOCC3)ccc2N2CCOCC2)c(OC)c1 | -2.5% (inactive)
8 | Cc1ccc(C(=O)N/C(=C/c2cccs2)C(=O)N2CCCCC2)cc1 | -8.4% (inactive)
9 | COc1ccc(C(=O)N(C)CC(O)c2ccccc2)cc1OC1CCN(C(C)=O)CC1 (stereo not drawn) | 0.7% (inactive)
10 | CCOc1ccc(Br)cc1S(=O)(=O)Nc1ccc(S(=O)(=O)Nc2cc(C)on2)cc1 | -8.8% (inactive)
11 | CCOc1ccccc1NC(=O)C12CC3CC(C1)CC(c1ccc(C)cc1)(C3)C2 | 33.7% (inactive)
12 | Cc1ccc(NC(=O)/C(=C\c2ccccc2)NC(=O)c2ccco2)cc1 | 0% (inactive)
13 | CCN1C(=O)[C@H]2[C@@H](c3ccc(SC4CCCCC4)c(OC)c3)N[C@@](Cc3ccccc3)(C(=O)OC)[C@H]2C1=O | 63.1% (active)
14 | CC(=O)c1ccc(S(=O)(=O)N2CCC3(CC2)OCCO3)cc1 | -3.8% (inactive)
15 | CCCc1cc(-c2nc(-c3ccc(C)cc3)cs2)ccn1 | 56.3% (active)
16 | O=C(NCCO)c1cccc(-c2cccc3nccn23)c1 | -6.3% (inactive)
17 | O=C(Nc1cccc(-n2cnnn2)c1)c1cccnc1 | -7.9% (inactive)
18 | COc1ccc2c(c1)[C@H]1[C@H](CO2)[C@H](c2ccccc2)[C@]2(C)C(=O)Nc3cc(F)c(F)cc3C(=O)N12 | 71.2% (active)
19 | O=C(NCc1ccco1)/C(=C/c1ccco1)NC(=O)c1ccccc1 | -4.1% (inactive)
20 | O=C1[C@H]2[C@@H](c3ccc(C(F)(F)F)cc3)N[C@]3(CCCN(Cc4ccc(Cl)cc4)C3=O)[C@H]2C(=O)N1Cc1ccccc1 | 41.2% (inactive)
21 | CC[C@@]12C(=O)N(c3ccccc3)C(=O)N1[C@H](c1ccc(Br)cc1)[C@@H]1C(=O)N(C(C)(C)C)C(=O)[C@@H]12 | 13.2% (inactive)
22 | CCOC(=O)C1=CC[C@@H](c2ccccc2)N(S(=O)(=O)c2ccc(C)cc2)[C@H]1c1ccc(CC)cc1 | 31.8% (inactive)

Row | SMILES | inhibition
23 | Cc1ccc2oc(=O)c3cnn(CC(=O)N4CCCCCC4)c3c2c1 | 0.5% (inactive)
24 | COc1ccc(NS(=O)(=O)c2cc(NC(=O)/C=C/c3cc(OC)c(OC)c(OC)c3)ccc2N2CCCCC2)cc1 | 50.6% (active)
25 | Fc1ccc(-n2c(Cc3ccccc3)nnc2SCc2nc(-c3ccc(Cl)cc3)no2)cc1 | 52.6% (active)
26 | CCOc1ccc(C(=O)NC2CCN(CC(=O)NCc3cccs3)CC2)cc1 | -3.1% (inactive)
27 | Cc1cccc(CN2CCN(Cc3cnn(-c4ccccc4F)c3)CC2CCO)n1 (stereo not drawn) | -8% (inactive)
28 | COc1cccc(-c2sc3ccc(OC)cc3c2-c2ccc(OCCN3CCCCC3)cc2)c1 | 15.5% (inactive)
29 | COCCCNC(=O)CNC(=O)c1nn(-c2ccc(OC)cc2)c(=O)c2ccccc12 | -6.6% (inactive)
30 | O=C(Nc1ccc(S(=O)(=O)N2CCCCCC2)cc1)c1c(F)cccc1F | 12% (inactive)
31 | CC(C)c1ccc(-c2noc(C3CCCN(S(C)(=O)=O)C3)n2)cc1 (stereo not drawn) | 16.9% (inactive)
32 | Cc1nnc(SCc2ccc(C(=O)c3ccc(Cl)cc3)o2)n1-c1ccccc1 | 2.7% (inactive)
33 | CCCSc1ccc([C@H]2N[C@@](Cc3ccccc3)(C(=O)OC)[C@H]3C(=O)N(C)C(=O)[C@@H]23)cc1 | 17.3% (inactive)
34 | COc1ccc(Nc2ncc(F)c(N3CCOCC3)n2)cc1 | -0.3% (inactive)
35 | O=C(NCCNc1ccc([N+](=O)[O-])cc1)c1cccc2c(Br)cccc12 | 37.6% (inactive)
36 | Cc1ccccc1-n1c(SCC(=O)Nc2cccc3ccccc23)nc(O)cc1=O | -5.5% (inactive)
37 | O=S(=O)(Cc1noc(-c2ccc(OC(F)(F)F)cc2)n1)c1ccc(F)cc1 | 15.8% (inactive)
38 | CC1(C(=O)NS(=O)(=O)c2ccc(C#N)cc2)CCN1C(=O)CC1CCCC1 (stereo not drawn) | 4.2% (inactive)
39 | Cc1ccc(S(=O)(=O)N2CCN(C)CC2)cc1C(=O)NC1CCCCC1 | -7% (inactive)
40 | COc1ccc2nc(Nc3nc4cc5c(cc4s3)OCCO5)sc2c1 | 66.6% (active)
41 | Cc1cccc(N2C(=O)N3[C@H](c4ccc(F)cc4)[C@@H]4C(=O)N(C5CCCCC5)C(=O)[C@@H]4[C@]3(Cc3ccccc3)C2=O)c1 | 90.1% (active)
42 | CC(=O)c1ccc(S(=O)(=O)N2CCN(c3nc4c(C)c(C)ccc4cc3C#N)CC2)cc1 | 61.5% (active)
43 | CC1(C(=O)NS(=O)(=O)c2ccc(C#N)cc2)CCN1C(=O)c1ccc(C2CCCCC2)cc1 (stereo not drawn) | 62.6% (active)
44 | Cc1ccc(Cl)c(OCC(=O)NN2CCN(C)CC2)c1 | -5.7% (inactive)

Row | SMILES | inhibition
45 | CCCOC(=O)c1ccc(N2C(=O)c3ccccc3C2=O)cc1 | -2.6% (inactive)
46 | O=C(O)CCS(=O)(=O)c1ccc(-c2ccccc2)cc1 | -1.5% (inactive)
47 | CN(C)c1ccc(S(=O)(=O)NCC(=O)NCC2CCCCC2)cc1[N+](=O)[O-] | 5.2% (inactive)
48 | O=C(C[C@H]1C[C@H](C(=O)N2CCOCC2)[C@@]2(CCC3CCCC3)c3[nH]c4ccc(Cl)cc4c3CCN2C1=O)NCc1ccco1 | 88.8% (active)
49 | CC1CCN(C(=S)c2cccc(O)c2)CC1 | -0.1% (inactive)
50 | Cc1ccc(C)c2[nH]c(=O)c(CCNC(=O)CC(C)C)cc12 | -6.6% (inactive)
51 | N#CCCN(C(=O)COC(=O)C1CCN(c2ccc(C(F)(F)F)cn2)CC1)c1ccc(F)cc1 | 18.7% (inactive)
52 | CCOc1cc(-c2nc3cc(C)ccn3c2NCC2CCCO2)ccc1O (stereo not drawn) | -4.4% (inactive)
53 | COc1ccc(C(=O)NN2C(=O)C3C(c4ccccc4)C=CC(c4ccccc4)C3C2=O)cc1 (stereo not drawn) | 33.6% (inactive)
54 | CC[C@]12c3[nH]c4ccc(Cl)cc4c3CCN1C(=O)[C@@H](CC(=O)NCCN1CCOCC1)C[C@@H]2C(=O)N1CCN(C(=O)C2CC2)CC1 | -7.3% (inactive)
55 | O=C(c1ccc2c(c1)N(Cc1ccc(F)cc1)C(=O)c1ccccc1S2(=O)=O)N1CCN(c2ccccn2)CC1 | 56.9% (active)
56 | CC[C@]12c3[nH]c4ccc(OC)cc4c3CCN1C(=O)C(CC(=O)NCc1ccco1)C[C@@H]2C(=O)N1CCN(C(=O)C2CC2)CC1 (stereo partly drawn) | -7.3% (inactive)
57 | CCC1CCC/C1=N\NC(=O)c1ccc(Cl)cc1 (stereo not drawn) | -4.6% (inactive)
58 | C[C@H](NC(=O)c1nc[nH]c1C(=O)N[C@@H](C)C(=O)OC(C)(C)C)C(=O)OC(C)(C)C | -7% (inactive)
59 | O=C(c1cnccn1)N1CCN(S(=O)(=O)c2cccc(Cl)c2)CC1 | -6.3% (inactive)
60 | COc1ccc([N+](=O)[O-])cc1NC(=O)c1ccc(N(Cc2ccccc2C)S(C)(=O)=O)cc1 | 62.6% (active)
61 | CC(C)c1ccc2c(c1)c(SC(C)(C)C)c(CC(C)(C)C(=O)O)n2Cc1ccc(Cl)cc1 | 80.4% (active)
62 | CC12C(=O)N(c3ccccc3)C(=O)C1C(c1ccccc1)N1CCCN12 (stereo not drawn) | -2.7% (inactive)
63 | CCOCCOC(=O)C1=C(C)NC(=O)NC1c1ccc2c(c1)OCO2 (stereo not drawn) | -6.1% (inactive)
64 | COc1c(C)cc(C(O)c2ncc(-c3cccc(C(F)(F)F)c3)[nH]2)cc1C (stereo not drawn) | 7.9% (inactive)
65 | Cc1sc2nc(SCCO)n(-c3ccccc3)c(=O)c2c1C | -4.5% (inactive)
66 | Cc1cc([N+](=O)[O-])nn1Cc1ccc(F)cc1 | -0.9% (inactive)

Row | SMILES | inhibition
67 | Cc1ccc(C(=O)C(=S)N2CCOCC2)cc1 | -7.7% (inactive)
68 | CN(C)C(CNC(=O)Cc1ccc([N+](=O)[O-])cc1)c1ccccc1 (stereo not drawn) | 3.9% (inactive)
69 | Cc1ccccc1-n1c(C)cc(/C=N/NC(=O)c2ccc(CN3CCOCC3)cc2)c1C | -7.5% (inactive)
70 | Cc1cc2c(cc1C)N(C(=O)CN1C(=O)c3ccccc3C1=O)C(C)(C)c1ssc(=S)c1-2 | 43.2% (inactive)
71 | O=S1(=O)C[C@@H](N2CCN(CCO)CC2)[C@H](COCc2ccccc2)N1 | -9.7% (inactive)
72 | C=C(Cl)COC(=O)C1C2C=CC(C2)C1C(=O)O (stereo not drawn) | -6.6% (inactive)
73 | COc1ccc(CNC(=O)C2CC(c3ccc(C(F)(F)F)cc3)=NO2)cc1 (stereo not drawn) | -1.7% (inactive)
74 | N#Cc1c(/N=C/N2CCCC2)oc(-c2ccccc2)c1-c1ccccc1 | 27.6% (inactive)
75 | COc1ccc(NS(=O)(=O)c2ccc(N3CCN(CCO)CC3)c([N+](=O)[O-])c2)cc1 | -6.1% (inactive)
76 | COCCNC(=O)CSc1nc2c(n1-c1ccccc1)CCCC2 | -7.1% (inactive)
77 | Cc1cc(C(F)F)nn1CC(=O)NC1CCCCCC1 | -5.3% (inactive)
78 | CCCCOC(=O)CNc1nnc(SCC(=O)OCC)[nH]c1=O | 50.2% (active)
79 | COc1cccc(CNS(=O)(=O)c2cc3c(cc2C)n(C)c(=O)c(=O)n3C)c1 | -4.2% (inactive)
80 | COc1ccc(-c2ccc(OC(=O)NC3CCS(=O)(=O)C3)cc2)cc1 (stereo not drawn) | -3.8% (inactive)
81 | Cc1ccc(CNC(=O)C2CC(c3ccccc3[N+](=O)[O-])=NO2)o1 (stereo not drawn) | -5.1% (inactive)
82 | Cc1ccc(S(=O)(=O)N2C[C@@H](C)[C@]3(C2)[C@H](O)[C@H](OC(=O)NCc2ccccc2)C[C@H]2C(=O)N(c4ccccc4)C(=O)[C@H]23)cc1 | 18.7% (inactive)
83 | COc1cc(/C=C(/NC(=O)c2ccc(Cl)cc2Cl)C(=O)O)cc(OC)c1OC | 0.9% (inactive)
84 | COc1cc(OC)cc(C(=O)NC2CCN(C(=O)N3c4ccccc4Sc4ccccc43)CC2)c1 | 38.7% (inactive)
85 | O=C(Cc1ccc([N+](=O)[O-])cc1)NCCc1ccc2c(c1)OCO2 | 18.8% (inactive)
86 | Cc1cc(C(=O)COc2ccccc2[N+](=O)[O-])c(C)n1-c1cccc(S(=O)(=O)N2CCOCC2)c1 | 58.7% (active)
87 | NC(=O)COC(=O)c1sc2cc(F)ccc2c1Cl | 5% (inactive)
88 | Cc1ccccc1-c1nc(CS(=O)(=O)CC(=O)N2CCc3ccccc3C2)c(C)o1 | 10% (inactive)

— PubChem BioAssay AID602261 (Sanford-Burnham Center for Chemical Genomics, 2012)
